Assay results reported in PubChem BioAssay AID1619 (SRMLSC, 2009).
The campaign covered roughly 220,000 compounds. About 830 (0.38%) were called active.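 How the source made its calls: active means compound inhibiting the enzyme by more than half at any dose during confirmatory dose-response retesting; inconclusive means strong single-dose inhibitors picked by rank but not retested; inactive means the rest.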 Not all results are given here. Results with a measured potency or affinity are listed apart.

Molecular target: Leucine aminopeptidase (Plasmodium falciparum (isolate 3D7)) (UniProt Q8IL11)
Assay: P. falciparum M17LAP inhibitors, primary screen, biochemical, fluorogenic H-Leu-NHMec substrate, 1536-well (AID 1619);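 further: plate controls were full reaction with DMSO carrier for no effect and no enzyme background for full effect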
Settings: recombinant M17LAP, H-Leu-NHMec fluorogenic kinetic assay; at 30 µM; hits give high values

Leucine aminopeptidase (Plasmodium falciparum (isolate 3D7)), sequence (Q8IL11 whole entry, looked up): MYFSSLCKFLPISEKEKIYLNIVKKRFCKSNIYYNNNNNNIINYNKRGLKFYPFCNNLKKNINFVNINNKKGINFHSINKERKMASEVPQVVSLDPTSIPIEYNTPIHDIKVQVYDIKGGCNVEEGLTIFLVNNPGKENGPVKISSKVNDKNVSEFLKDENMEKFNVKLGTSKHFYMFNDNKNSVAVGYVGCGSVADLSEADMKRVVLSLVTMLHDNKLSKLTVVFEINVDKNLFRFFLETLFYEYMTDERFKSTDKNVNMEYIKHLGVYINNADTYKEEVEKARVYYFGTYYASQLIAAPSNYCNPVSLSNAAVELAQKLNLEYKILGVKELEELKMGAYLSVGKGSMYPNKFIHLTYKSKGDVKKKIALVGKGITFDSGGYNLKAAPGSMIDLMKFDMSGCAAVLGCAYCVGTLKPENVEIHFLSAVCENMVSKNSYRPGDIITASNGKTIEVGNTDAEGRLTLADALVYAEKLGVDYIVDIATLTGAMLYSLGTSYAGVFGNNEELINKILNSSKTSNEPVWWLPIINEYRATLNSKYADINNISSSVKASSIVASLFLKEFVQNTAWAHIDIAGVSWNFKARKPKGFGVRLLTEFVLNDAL

Compound	inhibition
CC(=O)c1ccn(S(=O)(=O)c2ccc(Cl)cc2)c1	9.38% (inactive)
CC(=O)Nc1ccc(NC(=O)C2CCCN(c3nnc(-n4cccc4)s3)C2)cc1 (stereo unspecified)	4.4% (inactive)
CCNC(=O)NCc1c(C)c(C)n(Cc2ccccc2)c1-n1cccc1	4.1% (inactive)
CCOc1ccc2[nH]cc(C(=O)NCCCN3CCOCC3)c(=O)c2c1	4.64% (inactive)
CCCCN1CNC(=S)N(CCc2ccc(OCC)c(OCC)c2)C1	4.53% (inactive)
C=CCn1c(SCC(=O)Nc2cc(C)on2)nnc1C1COc2ccccc2O1 (stereo unspecified)	9.81% (inactive)
C=CCn1c(SCC(=O)NCc2ccc3c(c2)OCO3)nnc1C1CCCCC1	20.8% (inactive)
Cc1nnc(SCC(=O)NCc2ccc3c(c2)OCO3)n1C	-1.94% (inactive)
Cn1c(SCC(=O)c2ccc3c(c2)OCO3)nnc1C1COc2ccccc2O1 (stereo unspecified)	10.4% (inactive)
O=c1[nH][nH]cc1C=Nc1ccccc1Cl	2.22% (inactive)
Clc1ccc(OCc2nc(-c3ccncc3)no2)cc1	0.59% (inactive)
COc1ccc(-c2[nH]n(-c3ccc([N+](=O)[O-])cc3)c(=O)c2C=NCc2ccncc2)cc1	-8.57% (inactive)
CC(C)COC(=O)Nc1ccc(C(=O)O)cc1	13.3% (inactive)
Cc1cc(C(F)F)n2nc(C(=O)Nc3ccccc3F)nc2n1	1.81% (inactive)
O=C(O)CCCCCN1C(=O)/C(=C\c2cn(-c3ccccc3)nc2-c2cccs2)SC1=S	-1.95% (inactive)
O=C(O)CCCN1C(=O)/C(=C/c2cn(-c3ccccc3)nc2-c2cccs2)SC1=S	7.34% (inactive)
Cn1c(=O)c(-c2cc(Br)ccc2N)nc2ccccc21	9.54% (inactive)
NC(=O)c1c(NC(=O)C2CCCO2)sc2c1CCC2 (stereo unspecified)	40% (inactive)
COC(=O)c1c(NC(=O)c2ccoc2C)sc2c1CCC2	-15.6% (inactive)
NC(=O)c1c(NC(=O)C2CCCO2)sc2c1CCCC2 (stereo unspecified)	25.2% (inactive)
CCOC(=O)c1c(NC(=O)c2ccoc2C)sc2c1CCC2	16.6% (inactive)
O=c1cc(-c2ccc([N+](=O)[O-])cc2)c2cc3c(cc2[nH]1)OCCO3	0.51% (inactive)
CCc1cccc(C)c1NC(=S)N(CCN(C)C)C(C)c1cccnc1 (stereo unspecified)	3.46% (inactive)
CSc1nnc(-c2sc3cc(C(F)(F)F)cnc3c2-c2cccnc2)n1C	2.54% (inactive)

Compound	inhibition
COc1cc(OC)c2ccc(=O)oc2c1C(CC(=O)N1CCOCC1)c1ccc2c(c1)OCO2 (stereo unspecified)	11.3% (inactive)
CCCc1cc(=O)[nH]c(SCCOc2ccc(Cl)cc2)n1	3.09% (inactive)
CCN=C(NCC)SC1CC(=O)N(c2ccccc2)C1=O (stereo unspecified)	0.73% (inactive)
Cn1cnc(S(=O)(=O)Nc2ccc(C(F)(F)F)cc2)c1	8.69% (inactive)
COc1ccc(S(=O)(=O)Nc2ccc(C(F)(F)F)cc2)cc1OC	8.66% (inactive)
Cc1cc(NC(=O)CN2CCCCC2C)no1 (stereo unspecified)	15.1% (inactive)
CC(=C/c1ccccc1)/C=N/NC(=O)CSc1nc(C)cc(C)n1	22.8% (inactive)
CC(/C=N/NC(=O)CSc1nc(C)cc(C)n1)=C\c1ccccc1	11.7% (inactive)
CC1=NNC(=O)C1CC(=O)N/N=C/C=C/c1ccccc1 (stereo unspecified)	19.3% (inactive)
Cc1ccc(NC(=O)CCC(=O)N/N=C/C=C/c2ccccc2)cc1	16.5% (inactive)
COc1ccccc1/C=C\C=N\NC(=O)CCn1nnc2ccccc21	4.22% (inactive)
CC1C(=O)NN=C1C(=O)N/N=C\C(Br)=C\c1ccccc1 (stereo unspecified)	45.9% (inactive)
CC1=NNC(=O)C1CC(=O)N/N=C/C(Br)=C/c1ccccc1 (stereo unspecified)	15.5% (inactive)
COc1ccccc1/C=C/C=N/NC(=O)CC1C(=O)NN=C1C (stereo unspecified)	13.6% (inactive)
Cc1ccc(C(=O)Nc2cc(=O)n(C)c(=O)n2C)cc1C	1.37% (inactive)
CCNC(=O)C/C(C)=N/NC(=O)C1CCCCC1	12.5% (inactive)
CCn1ccnc1CN(C)Cc1nc(-c2ccc(C(=O)OC)cc2)no1	2.83% (inactive)
O=C(CNS(=O)(=O)c1ccc(C(=O)N2CCOCC2)cc1)N1CCOCC1	-0.01% (inactive)
COc1ccccc1NC(=S)N1CCC(c2nc3ccccc3o2)CC1	2.4% (inactive)
CCOC(=O)CCn1c(=S)n(CCC(=O)OCC)c2ccccc21	9.93% (inactive)
COc1ccc(N2CCN(CC(O)COc3ccc([N+](=O)[O-])cc3)CC2)cc1 (stereo unspecified)	4.37% (inactive)
O=C(Cc1ccccc1)c1c[nH]c(C(=O)O)c1	-7.97% (inactive)
NC(=O)c1cccc(CC(=O)c2ccccc2)c1	-5.22% (inactive)
O=c1[nH]nc(N/N=C/c2ccccc2OC(F)F)c(=O)[nH]1	3.73% (inactive)

Compound	inhibition
CC(=O)Nc1scc(C)c1-c1nc2ccccc2s1	-9.4% (inactive)
Cc1csc(NC(=O)CSCC(=O)O)c1-c1nc2ccccc2s1	1.7% (inactive)
O=C(O)CCC(=O)Nc1nc2ccccc2s1	16.1% (inactive)
Cc1cccc(C)c1NC(=O)CCCSc1nc2ccccc2s1	2.06% (inactive)
O=C(NNC(=S)Nc1ccc(Br)cc1Cl)c1ccncc1	21.5% (inactive)
CCOC(=O)c1ccc(NC(=O)C2CCCN(S(=O)(=O)c3cnc[nH]3)C2)cc1 (stereo unspecified)	-0.78% (inactive)
COc1ccc(CN2CCN(C(C)C)C(CCO)C2)cc1Cn1cncn1 (stereo unspecified)	1.4% (inactive)
COc1ccc(N2CCN(CCCNC(=O)C3CCC(CNc4nc(=S)[nH]c5ccccc45)CC3)CC2)cc1 (stereo unspecified)	10.8% (inactive)
COc1ccccc1N(CC(=O)NCCC1=CCCCC1)S(=O)(=O)c1ccccc1	-1.31% (inactive)
CC1CN(C2CCN(C(=O)c3ccccc3)CC2)CC(C)O1 (stereo unspecified)	6.07% (inactive)
O=C(c1ccccc1F)N(Cc1ccc2c(c1)OCO2)Cc1cc2cc3c(cc2n2nnnc12)OCO3	3.97% (inactive)
CCOC(=O)CSc1nc2c(sc(=S)n2Cc2ccco2)c(=O)n1-c1ccccc1	6.2% (inactive)
CCOC(=O)CSc1nc2c(sc(=S)n2-c2ccc(OCC)cc2)c(=O)[nH]1	14.5% (inactive)
CCOc1ccc(-n2c(=S)sc3c(=O)[nH]c(SCC(=O)C(C)(C)C)nc32)cc1	37% (inactive)
CCN(CC)C(=O)CSc1nc2c(sc(=S)n2-c2ccccc2)c(=O)[nH]1	12% (inactive)
CCCN(CCC)C(=O)CSc1nc2c(sc(=S)n2-c2ccc(OCC)cc2)c(=O)[nH]1	30.1% (inactive)
CCOC(=O)c1sc(=S)n(-c2ccccc2)c1N	6.93% (inactive)
CCN(CC)C(=O)CSc1nc2c(sc(=S)n2Cc2ccco2)c(=O)n1-c1ccccc1	8.29% (inactive)
O=S(=O)(c1cc(Cl)cc(Cl)c1)N1CCCC1c1nc2ccccc2s1 (stereo unspecified)	-5.02% (inactive)
O=C(COc1ncnc2sccc12)Nc1ccc2c(c1)OCCO2	34.8% (inactive)
COc1ccccc1CNC(=O)COc1ccccc1OC	3.35% (inactive)
Cc1cccc(NC(=O)Nc2ccc3c(c2)N(C)C(=O)CS3)n1	3.25% (inactive)
O=c1c2c(-c3ccc(Cl)cc3)csc2ncn1/N=C/c1cccc([N+](=O)[O-])c1O	-4.46% (inactive)
Cc1ccc(N2NC(C)(c3cccs3)NC2=S)cc1 (stereo unspecified)	-1.38% (inactive)

Compound	inhibition
COc1cc(NC(=O)c2nccnc2N)cc(C(=O)Nc2cccc(C(F)(F)F)c2)c1	-5.13% (inactive)
O=C(O)c1ccc(Cn2cc(C(F)(F)F)ccc2=O)cc1	-4.03% (inactive)
O=C(CC1Sc2ccccc2NC1=O)Nc1cccnc1 (stereo unspecified)	5.83% (inactive)
O=C(CC1Sc2ccccc2NC1=O)Nc1cccc(-c2nnc3n2CCCCC3)c1 (stereo unspecified)	3% (inactive)
O=C(O)c1ccc(NC(=O)C2(c3ccccc3)CCCC2)cc1	3.99% (inactive)
COC(=O)Nc1sc2c(c1C(N)=O)CCC(C)C2 (stereo unspecified)	26.4% (inactive)
CC1CCc2c(sc(NC(=O)C3c4ccccc4Oc4ccccc43)c2C(N)=O)C1 (stereo unspecified)	8.46% (inactive)
COc1ccc2nc(Nc3sc4c(c3C(N)=O)CCCC4)sc2c1	8.22% (inactive)
Fc1cccc2sc(Nc3nc4c(F)cccc4s3)nc12	16.7% (inactive)
CC(=O)c1ccc(Nc2ccc(-c3ccccc3F)nn2)cc1	28.4% (inactive)
COC(=O)c1ccccc1NC(=O)C(C)c1ccc([N+](=O)[O-])cc1 (stereo unspecified)	-0.59% (inactive)
N#C/C(C(=O)NCc1ccccc1)=C1/N=C(NC(=O)c2cccs2)c2ccccc21	5.68% (inactive)
CCOC(=O)C1=C(C)N=C2SCCC(=O)N2[C@@H]1c1cccs1	3.63% (inactive)
NC(=O)CC(NC(=O)Cc1cccc2ccccc12)c1ccc(NC2CCC2)c([N+](=O)[O-])c1 (stereo unspecified)	15% (inactive)
COC(=O)c1cn(C(=O)c2cccc(C)c2)c2ccccc12	1.71% (inactive)
Cc1ccc(C(=O)NC(=S)NNC(=O)COc2ccccc2C)cc1	-0.9% (inactive)
Cc1cccc(C(=O)NC(=S)Nc2ccccc2C(=O)O)c1	3.36% (inactive)
O=C(Cc1ccccc1)NNC(=S)NC(=O)c1cccnc1	13.8% (inactive)
O=C(NC(=S)NNC(=O)c1ccccc1F)c1cccnc1	5.36% (inactive)
O=C(NNC(=S)NC(=O)c1cccnc1)c1ccc(Cl)cc1	71.2% (inactive)
Cc1cccc(NC(=S)NNC(=O)Cc2ccccc2)c1	15.6% (inactive)
Cc1cccc(C(=O)NC(=S)NNC(=O)c2ccc(Cl)cc2)c1	86.2% (inactive)
Cc1cccc(C(=O)NC(=S)NNC(=O)COc2ccc(Cl)cc2)c1	8.45% (inactive)
O=C(O)c1ccc2c(c1)SC1=NS(=O)(=O)CCN12	-2.18% (inactive)
